These entries were drawn from the full list.
aSyn UTR act – Activators working through SNCA 5'UTR binding (MLPCN) | alpha-synuclein 5'UTR reporter, activators screen | activity score, % (tested at 7.5 µM), hits read low | actives 7.1% (n = 300,000); in the data active = activity score below about -60%
Hits are given with their value; n = inactive.

SMILES	aSyn UTR act
Cc1ccc(-c2noc(C3CCCN(C(=O)c4ccccc4)C3)n2)o1 (stereo unspecified)	-154
CC(=O)c1sc(NC(=O)c2ccc(Br)o2)nc1C	-76.5
COc1ccc(C2OC(=O)CC2C(=O)NCc2ccc(Cl)cc2)cc1OC (stereo unspecified)	-78
CCc1cc2c(=O)c(-c3ccc4c(c3)OCCO4)coc2cc1OS(C)(=O)=O	-116
Cc1ccnc(NS(=O)(=O)c2ccc(NC(=O)COc3ccccc3)cc2)n1	n
N#Cc1c(NC(=S)NC(=O)c2ccccc2)sc2c1CCC2	-126
COC(=O)c1ccc2nc(NC(=O)CSCC(=O)OCC(=O)c3ccccc3)sc2c1	-73
N#C/C(=N\Nc1ccc(Cl)cc1)C(=N)N1CCCCCC1	-133
COc1ccc2nc(N3CCCCC3)c(C#N)cc2c1	-110
CC1=C/C(=C\C=C(C#N)C#N)N(C)c2ccccc21	-101.6
Cc1ccc(C2(c3ccc(C)cc3)CC2C(=O)Nc2ccc([N+](=O)[O-])cc2O)cc1 (stereo unspecified)	n
Brc1ccc(COc2cccc3cccnc23)cc1	-81
Cc1cc(C)nc(N/N=C/c2ccccc2OCc2ccc(Cl)cc2)n1	-80
CSC1=C(C#N)C(c2ccc(Cl)cc2)C2=C(CC(C)(C)CC2=O)N1 (stereo unspecified)	n
Fc1ccc(CSc2ccc(-c3ccco3)nn2)cc1	-153.3
COc1cccc(NC(=O)n2nc(N)cc2-c2ccc(Cl)cc2)c1	-69.2
Cn1cc(/C=N/n2cnc3scc(-c4ccc(Cl)cc4)c3c2=O)c2ccccc21	n
O=C(CSc1n[nH]c(-c2ccccn2)n1)Nc1ccccc1	n
Cc1ccccc1OCC(=O)N/N=C/c1ccc([N+](=O)[O-])o1	-68
CN(C)c1ccc(CNc2ccc3c(c2)ncn3C(C)(C)C)cc1	-62
Cc1ccc(/C=C2\SC(=S)N(CCCC(=O)NNC(=O)c3ccccc3O)C2=O)cc1	n
O=C(N/N=C/C=C/c1ccccc1)c1cc2c(ccc3ccccc32)o1	-80
CC1CCC(=C(C#N)c2nc(-c3cc4ccccc4oc3=O)cs2)CC1 (stereo unspecified)	-258
COc1ccc(NC(=O)c2cc(-c3ccccc3Cl)on2)cc1OC	-96.1
O=C1c2ccccc2C(=O)c2[nH]c(=O)[nH]c21	n
SMILES	aSyn UTR act
Cc1cc(C)cc(NC(=O)Nc2ccc(-n3ccc(C(F)(F)F)n3)cc2)c1	-77.0
CNS(=O)(=O)c1ccc2nc(NC(=O)/C=C/c3ccco3)sc2c1	-230
Cc1occc1C(=O)N/N=C/C=C/c1ccccc1	-138.1
Cc1ccc(N/N=C(\C#N)C(=N)N2CCCCCC2)cc1	-113
O=C(CCCN1C(=O)S/C(=C\c2ccccc2)C1=O)NNC(=O)c1ccccc1O	n
O=C(CSc1ccc(F)cc1)Nc1ccc(N2CCOCC2)cc1	-74
CCOc1ccc(C(=O)CCCC(=O)c2ccc(OCC)cc2)cc1	-82
COc1ccc(C(=O)Nc2nc3cc4c(cc3s2)OCO4)c(OC)c1	-97.7
CCOc1ccc(N=NC2C(=O)N(C(N)=S)N=C2C)cc1 (stereo unspecified)	-142
CC(C)=CCc1c(O)cc2c(=O)c3ccc(O)cc3oc2c1O	-141
O=C(N/N=C/c1cccnc1)c1ccc2c(c1)OCCO2	-82
CSCCNC(=O)c1ccc(C(C)(C)C)cc1	-83.7
C=CCNC(=O)C1CC(=O)N(c2ccc(OCC(=O)Nc3ccccc3)cc2)C1 (stereo unspecified)	-94.4
CC1C(=O)NN=C1C(=O)N/N=C\C(Br)=C\c1ccccc1 (stereo unspecified)	-133.6
COc1ccc(/C(N)=N/OC(=O)CSc2ccccc2)cc1OC	-125
CC(C)(C)c1ccc(OCCCC(=O)N2CCOCC2)cc1	-104.0
COc1ccc(OC)c(Cc2nnc(CCC(=O)N3CCCCCC3)o2)c1	-73.7
C/C(=N/Nc1ccc([N+](=O)[O-])cc1)c1ccc(C)cc1C	-89.1
O=C(Nc1ccc(Cl)cc1)N1CCc2ccccc2C1	-209
Cn1c(NCc2ccccc2Cl)nc2ccccc21	-164
COc1ccc(C(=O)c2oc3ccc(OC)cc3c2N)cc1	-167
COc1cc(/C=C2\C=CC(=O)O2)cc(OC)c1	-65
CC(=O)[C@@]1(O)C(C)CC2C3C=C(C)C4=Cc5c(cnn5-c5ccccc5)C[C@]4(C)C3C(O)C[C@@]21C (stereo partly specified)	n
CC(Sc1nnc(NC2CCCCC2)s1)C(=O)Nc1ccc2c(c1)C(=O)c1ccccc1C2=O (stereo unspecified)	-79.1
COc1ccc(C(=O)Nc2cc(Cl)ccc2Cl)c(OC)n1	-91
SMILES	aSyn UTR act
CCOC(=O)c1cnc2c(ccc3ccccc32)c1NCCCN(C)C	-357.5
Cc1cc(C(=O)CSc2nnc3ccccn23)c(C)n1-c1ccccc1	n
CCOc1ccc(C(=O)NC2=NCCS2)cc1	-84.5
CCNC(=S)Nc1ccc(OCc2nc3ccccc3s2)cc1	-89.7
COc1cccc(-c2nnn(CC(C)=O)n2)c1	-122
c1ccc(CSc2ccc(-c3cccs3)nn2)nc1	-102.3
CC(=O)c1cccc(NC(=O)c2ccc3ccccc3c2)c1	-144.5
CCOc1ccc(NC(=O)Nc2cccs2)cc1	-161
Oc1c(N=NC(=S)Nc2ccccc2F)c2ccccc2n1Cc1ccccc1F	n
CC(C)Cc1cc(C(=O)NCc2cccs2)no1	-164.4
CCOC(=O)c1sc(NC(=O)c2ccc(C)s2)cc1C	-170.4
COc1ccc(NC(=O)c2cc(C)nn2-c2ccccc2)cc1	-73
O=C(Nc1nc2ccccc2s1)c1ccccc1[N+](=O)[O-]	-153
O=c1c(-c2ccc(O)cc2)coc2cc(O)ccc12	-92.8
O=C(Nc1ccccc1F)NC1CCCCCCC1	-115
CCOc1ccc(C(=O)Nc2ncccc2Cl)cc1	-116
O=C(Nc1ccc(NC(=O)C23CC4CC(CC(C4)C2)C3)cn1)c1ccco1	-144.1
Cc1ccc(NC(=S)c2ccccc2)cc1	-152
Cn1c2ccccc2c(=O)c2ccc(C#Cc3ccccn3)cc21	-137.2
O=C(Nc1nnc(-c2ccccc2)s1)c1ccccc1F	-152
Oc1ccc(-c2csc(-c3cccnc3)n2)cc1O	-96
COc1ccccc1C(=O)Nc1cc(C)on1	-114
CCN=C1NN=C(c2ccc(C)cc2)CS1	-128
CSc1nsc(N/N=C/c2ccccc2)c1C#N	-150
O=[N+]([O-])c1ccc(N=Nc2c(O)[nH]c3ccc(F)cc23)cc1	-82
SMILES	aSyn UTR act
Cn1cc(CCNC(=O)c2ccc3nc(Cc4ccccc4F)oc3c2)cn1	-116
Cc1ccc(-c2nn(-c3ccccc3)cc2C=O)o1	-87.7
CC(=O)n1nc(-c2ccccc2)cc1-c1ccccc1	-133
Fc1ccc(SCCc2ccccn2)cc1	-96.8
CN1CCC(Oc2ccc(Sc3ccccc3)cc2)CC1	-77
O=C(N/N=C/c1nn(-c2ccccc2)cc1-c1ccc(Cl)cc1)c1ccncc1	-64
O=C(Nc1nc2ccc(S(=O)(=O)N3CCCC3)cc2s1)C1CCCCC1	n
CC1CCc2c(sc3ncnc(NS(=O)(=O)c4cccs4)c23)C1 (stereo unspecified)	-100.8
CCN(CC)c1ccc(-c2nn3c(-c4ccccc4OC)nnc3s2)cc1	n
O=C(N/N=C\c1c(O)ccc2ccccc12)c1ccc(S(=O)(=O)N2CCCCC2)cc1	n
O=C(Nc1ccc(S(=O)(=O)N2CCCCCC2)cc1)c1[nH]ncc1[N+](=O)[O-]	n
COc1ccccc1-c1cc(C(=O)Nc2ccc(F)cc2F)no1	-155.3
Cc1[nH]n(-c2ccccc2)c(=O)c1N=Nc1cccc([N+](=O)[O-])c1	-70.8
Cn1c(CNc2nc3ccccc3n2C)nc2ccccc21	-81
O=C(Nc1cccc(C(F)(F)F)c1)Oc1ccc(Cl)c2cccnc12	n
COc1ccc(CCN2CCCC(CN(C)C(=O)c3ccoc3)C2)cc1 (stereo unspecified)	-109
CCCOc1ncnc2c1[nH]c1ccc(OC)cc12	-130
O=C(NCc1ccco1)c1cc(-c2cccc(Cl)c2)on1	-92
O=C(NCc1ccccc1)C1CCN(S(=O)(=O)c2cc([N+](=O)[O-])ccc2Cl)CC1	-67
Cc1ccn2c(c1)nc(=S)n2C(=O)c1ccco1	-202
Fc1cccc(Cl)c1CN1CCN(c2nc3ccccc3s2)CC1	-198

Screens as filed in PubChem.
